Measurements taken from PubChem BioAssay (NCI).
Compounds without any hit were thinned out: in the full panel of roughly 79,000, 15% have a hit. Activity calls are given as the source filed them. Cut-off read from the data, not from the text of the source: active = growth inhibition above about 70%; inactive = the rest.

Assay: NCI Yeast Anticancer Drug Screen. Data for the rad50 strain (AID 155);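 note: 0% = growth of vehicle-only cultures of the same strain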
Settings: S. cerevisiae rad50 strain growth inhibition; at 50.0 µM; hits give high values
In short: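 Vehicle-treated cultures provide the reference for the growth inhibition reported for compound-exposed, repair-deficient yeast.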

| Structure (SMILES) | growth inhibition |
| --- | --- |
| CC(C)CC(C)OC(=O)Cc1ccccc1 (stereo unspecified) | 39% (inactive) |
| CNC(=O)Oc1ccc(Br)cc1Br | 29.4% (inactive) |
| Fc1ccccc1N=C=S | 4.55% (inactive) |
| Cc1cc(C)c(C(=O)O)c(C)c1.[Hg] | 99.6% (active) |
| COc1ccccc1P(=S)(c1ccccc1)c1ccccc1 | 31% (inactive) |
| CC1CN1C1=C(Br)C(=O)C(N2CC2C)=C(Br)C1=O (stereo unspecified) | 73.7% (active) |
| Nc1ccc2c(c1)[O][Sn]([c]1ccccc1)([c]1ccccc1)[O]C2=O | 85.5% (active) |
| CCOC(=O)CNCCC1(CC)C(=O)NC(=O)NC1=O | -0.55% (inactive) |
| [N-]=[N+]=CC(=O)c1ccc(Cl)cc1 | 34.5% (inactive) |
| C[C@@H]1C[C@@H]2c3cccc4c3c(cn4CO)C[C@H]2N(C)C1 | 8.55% (inactive) |
| O=[N+]([O-])c1ccc(O)c(C=NCCN=Cc2cc([N+](=O)[O-])ccc2O)c1.[Ni+2] | -30.6% (inactive) |
| CC(C)OP(=O)(OCCCO)C(Cl)Cl (stereo unspecified) | 0.35% (inactive) |
| C1CC[N-]CC1.CN(C)P(=O)(N(C)C)N(C)C.OO.OO.[O]=[Mo] | 11.3% (inactive) |
| CCC1(CC)C(=O)NC(=O)[N]([Sn]([CH3])([CH3])[N]2C(=O)NC(=O)C(CC)(CC)C2=O)C1=O | -17.3% (inactive) |
| Cl.[O-]c1cccc2cccnc12.[O-]c1cccc2cccnc12.[O-]c1cccc2cccnc12.[O-]c1cccc2cccnc12.[Ti+4] | 89.8% (active) |
| CC(Cc1ccc2c(c1)OCO2)NCC(O)c1ccc(O)c(O)c1 (stereo unspecified) | 14.6% (inactive) |
